From PubChem BioAssay (Tox21)
Inconclusive results are not listed. Active and inactive are the calls of the source. Unless noted, the call rests on the fitted dose curve.

Tests used:
[1] = Nuclear factor erythroid 2-related factor 2/antioxidant responsive element (Nrf2/ARE) small molecule agonists: qHTS cell viability counter screen in human keratinocytes (AID 1919968; active means well fitted curve in the direction sought with a large enough effect in the repeat runs; an effect the other way counts as inactive or inconclusive; further: nearly all actives have a fitted effect of over 55% in size)
Method in brief: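 HaCaT ARE reporter line, 1,500 cells/well; 5 h settle, 37 C/5% CO2; cpd in DMSO pinned; 23 h exposure; CellTiter-Fluor, 1 h; fluorescence.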

[2] = Nuclear factor erythroid 2-related factor 2/antioxidant responsive element (Nrf2/ARE) small molecule agonists: luciferase reporter gene qHTS assay in human keratinocytes (AID 1919969); further: nearly all actives have a fitted effect of over 35% in size
[3] = molecular target: Gonadotropin-releasing hormone receptor (Homo sapiens) (UniProt P30968); test: Human gonadotropin-releasing hormone receptor (GnRHR) small molecule agonists, calcium flux assay in GnRHR-HEK293 cells (AID 1920063); further: nearly all actives have a fitted effect of over 35% in size
Method in brief: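 GnRHR-HEK293, 1500 cells/well, 18 h 37 C/5% CO2; Ca dye 1 h 37 C; cpd pinned (DMSO), agonist mode; kinetic FL 480/540, 3 min, 1 s reads; 15 conc, n=3.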

[4] = molecular target: KiSS-1 receptor (Homo sapiens) (UniProt Q969F8); test: Human kisspeptin (KISS1R) small molecule agonists, calcium flux assay in KISS1R-HEK293 cells (AID 1920064; active means well fitted curve in the direction sought with a large enough effect in the repeat runs; an effect the other way counts as inactive or inconclusive)
Method in brief: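 Stable human KISS1R HEK293 line; 18 h plating, 37 C/5% CO2; calcium dye 1 h 37 C; compound pin transfer; kinetic fluorescence Ex/Em 480/540, 3 min.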

[5] = p53 small molecule agonists, cell-based qHTS assay with human liver microsomes (AID 1963577);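 further: p53 response element beta-lactamase reporter cells with liver microsomes plus NADPH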
Method in brief: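 Steps: plate p53RE-bla cells, incubate 5 h at 37 C; add compound in DMSO; add microsomes (0.5 mg/mL final) and NADPH (0.5 mg/mL final); incubate 16 h at 37 C; add LiveBLAzer, 2 h RT; read fluorescence.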

[6] = p53 small molecule agonists, cell-based qHTS assay with rat liver microsomes (AID 1963578)
Method in brief: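 Metabolic activation is supplied by rat liver microsomes with NADPH (each 0.5 mg/mL final). p53RE-bla cells incubate with compound 16 h at 37 C; reporter activity is measured by LiveBLAzer fluorescence.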

[7] = p53 small molecule agonists, cell-based qHTS assay with human liver microsomes: qHTS cell viability counter screen (AID 1963579); further: nearly all actives have a fitted effect of over 45% in size
Method in brief: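 After the 460/530 nm beta-lactamase read, CellTiter-Glo was added to the same wells and luminescence measured after 30 min at room temperature, giving viability of p53RE-bla cells treated 16 h with compounds plus microsomes and NADPH.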

[8] = p53 small molecule agonists, cell-based qHTS assay: qHTS cell viability counter screen (AID 1963581); further: nearly all actives have a fitted effect of over 45% in size
Method in brief: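 HCT-116 p53RE-bla cells, 4,000/well, plated 5 h before compound pin transfer; 16 h at 37 C; bla substrate 2 h RT; then CellTiter-Glo, 30 min RT, luminescence.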

[9] = p53 small molecule agonists, cell-based qHTS assay (AID 1963582; active means well fitted activation curve with a large enough effect in the signal ratio in the repeat runs, not every such curve was filed as active; the % refers to the signal ratio)
Method in brief: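 Reporter line: p53RE-bla. Pre-incubation 5 h, 37 C, 5% CO2; compound (DMSO, pin tool) 16 h, 37 C; B/G FRET substrate 2 h RT; fluorescence intensity read.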

[10] = molecular target: 5-hydroxytryptamine receptor 2A (Homo sapiens) (UniProt P28223); test: 5-hydroxytryptamine receptor 2A (HTR2A) small molecule antagonists, cell-based qHTS assay (AID 1963586); further: nearly all actives have a fitted effect of over 45% in size
Method in brief: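 Antagonist-mode intracellular calcium assay: DOI (4 nM) added after 5 min compound pre-incubation at room temperature to dye-loaded HTR2A-CHO cells. Fluorescence followed for 3 min, sampled every second.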

[11] = molecular target: 5-hydroxytryptamine receptor 2A (Homo sapiens) (UniProt P28223); test: 5-hydroxytryptamine receptor 2A (HTR2A) small molecule agonists, cell-based qHTS assay (AID 1963587); further: nearly all actives have a fitted effect of over 30% in size
Method in brief: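 Kinetic calcium-flux fluorescence (2 min, 1 sec intervals) after compound addition in agonist mode. HTR2A-CHO cells were cultured 18 h, then dye-loaded 1 h at 37 C.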

[12] = molecular target: Muscarinic acetylcholine receptor M1 (Homo sapiens) (UniProt P11229); test: Cholinergic receptor muscarinic 1 (CHRM1) small molecule antagonists, cell-based qHTS assay (AID 1963588); further: nearly all actives have a fitted effect of over 40% in size
Method in brief: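 CHRM1-CHO calcium-flux assay, antagonist mode. Cells were seeded 18 h, dye-loaded 1 h at 37 C and given compound for 5 min at RT, then acetylcholine was added at 50nM. FDSS fluorescence was read 3 min; 15 concentrations, three runs.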

[13] = cAMP Responsive Elements (CRE) small molecule agonists, cell-based qHTS assay (AID 1963590)
Method in brief: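 HEK 293T CRE-bla, 2,000 cells/well, 18 h preincubation 37 C/5% CO2; cpds (DMSO) pinned, 3 h; LiveBLAzer B/G FRET substrate, 2 h RT.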

[14] = cAMP Responsive Elements (CRE) small molecule antagonists, cell-based qHTS assay (AID 1963591; active means well fitted inhibition curve with a large enough effect in the signal ratio in the repeat runs, not every such curve was filed as active; the % refers to the signal ratio)
Method in brief: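 Beta-lactamase reporter read by FRET substrate (LiveBLAzer B/G) after 2 h at room temperature. CRE-bla HEK293T cells had received compound plus 0.25 uM (final) NKH477 for 3 h at 37 °C.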

[15] = molecular target: D(2) dopamine receptor (Homo sapiens) (UniProt P14416); test: Dopamine D2 receptor (DRD2) small molecule agonists, cell-based qHTS assay (AID 1963594); further: nearly all actives have a fitted effect of over 35% in size; further: potency means the concentration at half of the fitted maximal effect
Method in brief: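 cAMP accumulation in DRD2-HEK293 cells measured by HTRF after 1 h detection; compounds added 10 min before NKH477 (200nM […]) forskolin-analogue stimulation, 30 min at room temperature, with Ro20-1724 present at 0.1 mM final.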

[16] = molecular target: D(2) dopamine receptor (Homo sapiens) (UniProt P14416); test: Dopamine D2 receptor (DRD2) small molecule antagonists, cell-based qHTS assay (AID 1963595; active means well fitted inhibition curve with a large enough effect in the signal ratio in the repeat runs, with a control signal flat; the % refers to the signal ratio)
Method in brief: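 In this cell-based antagonist screen, compounds act for 10 min at room temperature before a 30 min challenge with 12 nM quinpirole and 200 nM NKH477. cAMP is quantified by HTRF competition in DRD2-HEK293 cells containing 0.1 mM Ro20-1724.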

[17] = p53 small molecule agonists, cell-based qHTS assay with rat liver microsomes: qHTS cell viability counter screen (AID 1963580); further: nearly all actives have a fitted effect of over 45% in size
Method in brief: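 HCT-116 p53RE-bla, 4,000 cells/well, 5 h pre-incubation; cpd + rat liver microsomes 0.5 mg/mL + NADPH 0.5 mg/mL (final); 16 h, 37 C; CellTiter-Glo, 30 min RT; luminescence.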

[18] = molecular target: Muscarinic acetylcholine receptor M1 (Homo sapiens) (UniProt P11229); test: Cholinergic receptor muscarinic 1 (CHRM1) small molecule agonists, cell-based qHTS assay (AID 1963589); further: nearly all actives have a fitted effect of over 35% in size
Method in brief: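 Human M1 in stable CHO line; 18 h plating, 1 h dye load 37 C; cpd added (agonist mode); Ca2+ fluorescence kinetic read, 1 s intervals; 15 conc, 3 runs.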

[19] = molecular target: Beta-2 adrenergic receptor (Homo sapiens) (UniProt P07550); test: Adrenergic beta2 receptor (ADRB2) small molecule antagonists, cell-based qHTS assay (AID 1963592); further: series mostly up to about 92 µM; nearly all actives have a fitted effect of over 50% in size
Method in brief: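 Cells (CHO, stable ADRB2 overexpression) incubated 18-20hr at 37C; compounds added from DMSO; agonist mix (1nM isoproterenol, 100uM IBMX, 25uM Ro-20-1724) added; 0.5hr RT; d2-cAMP and anti-cAMP-cryptate added; 1hr RT; 665/615 nm read.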

[20] = molecular target: Beta-2 adrenergic receptor (Homo sapiens) (UniProt P07550); test: Adrenergic beta2 receptor (ADRB2) small molecule agonists, cell-based qHTS assay (AID 1963593);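 further: CHO cells stably overexpressing human ADRB2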
Method in brief: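 CHO cells stably over-expressing ADRB2 were plated overnight at 37C, then dosed with compounds plus a stimulation mix containing 100uM IBMX and 25uM Ro-20-1724 for 0.5hr at room temperature. cAMP was measured by HTRF competition, 1hr.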
On the % scale 0 is the no-effect control and ±100 the full control effect.

Sequence of Muscarinic acetylcholine receptor M1 (Homo sapiens) (P11229 whole entry, looked up): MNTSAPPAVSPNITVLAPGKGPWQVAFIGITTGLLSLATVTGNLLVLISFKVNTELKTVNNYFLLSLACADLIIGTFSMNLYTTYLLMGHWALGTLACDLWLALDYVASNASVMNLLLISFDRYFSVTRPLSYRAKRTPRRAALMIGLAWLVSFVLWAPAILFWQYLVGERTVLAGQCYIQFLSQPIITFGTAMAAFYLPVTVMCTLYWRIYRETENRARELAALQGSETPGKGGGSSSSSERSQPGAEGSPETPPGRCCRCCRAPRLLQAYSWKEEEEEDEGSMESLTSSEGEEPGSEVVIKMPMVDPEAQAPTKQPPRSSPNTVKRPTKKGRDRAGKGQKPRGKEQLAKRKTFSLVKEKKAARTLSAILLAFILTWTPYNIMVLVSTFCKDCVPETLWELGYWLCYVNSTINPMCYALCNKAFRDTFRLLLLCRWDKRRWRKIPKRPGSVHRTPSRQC
Sequence of 5-hydroxytryptamine receptor 2A (Homo sapiens) (P28223 whole entry, looked up): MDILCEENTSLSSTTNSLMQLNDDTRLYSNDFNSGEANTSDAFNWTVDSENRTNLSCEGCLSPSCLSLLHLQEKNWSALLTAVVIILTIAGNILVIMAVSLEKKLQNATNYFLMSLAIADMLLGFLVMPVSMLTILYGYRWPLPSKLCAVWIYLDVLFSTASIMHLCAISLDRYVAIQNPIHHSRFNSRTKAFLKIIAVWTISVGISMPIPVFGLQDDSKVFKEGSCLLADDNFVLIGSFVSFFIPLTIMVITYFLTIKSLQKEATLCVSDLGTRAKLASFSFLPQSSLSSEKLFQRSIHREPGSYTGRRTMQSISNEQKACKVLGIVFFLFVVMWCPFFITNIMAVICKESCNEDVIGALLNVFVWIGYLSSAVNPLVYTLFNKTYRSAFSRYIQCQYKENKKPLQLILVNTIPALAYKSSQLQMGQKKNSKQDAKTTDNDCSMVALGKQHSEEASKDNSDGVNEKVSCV
Sequence of KiSS-1 receptor (Homo sapiens) (Q969F8 whole entry, looked up): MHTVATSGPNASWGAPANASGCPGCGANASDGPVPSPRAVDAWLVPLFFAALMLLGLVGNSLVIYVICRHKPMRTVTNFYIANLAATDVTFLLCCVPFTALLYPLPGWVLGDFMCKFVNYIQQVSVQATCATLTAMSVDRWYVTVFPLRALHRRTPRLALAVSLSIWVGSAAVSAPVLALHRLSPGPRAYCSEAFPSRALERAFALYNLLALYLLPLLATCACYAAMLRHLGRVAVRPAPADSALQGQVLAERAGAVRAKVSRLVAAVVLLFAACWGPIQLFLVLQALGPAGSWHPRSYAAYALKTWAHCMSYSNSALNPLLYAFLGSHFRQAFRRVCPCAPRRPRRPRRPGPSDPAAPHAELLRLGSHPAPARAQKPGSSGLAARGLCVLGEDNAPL
Sequence of Beta-2 adrenergic receptor (Homo sapiens) (P07550 whole entry, looked up): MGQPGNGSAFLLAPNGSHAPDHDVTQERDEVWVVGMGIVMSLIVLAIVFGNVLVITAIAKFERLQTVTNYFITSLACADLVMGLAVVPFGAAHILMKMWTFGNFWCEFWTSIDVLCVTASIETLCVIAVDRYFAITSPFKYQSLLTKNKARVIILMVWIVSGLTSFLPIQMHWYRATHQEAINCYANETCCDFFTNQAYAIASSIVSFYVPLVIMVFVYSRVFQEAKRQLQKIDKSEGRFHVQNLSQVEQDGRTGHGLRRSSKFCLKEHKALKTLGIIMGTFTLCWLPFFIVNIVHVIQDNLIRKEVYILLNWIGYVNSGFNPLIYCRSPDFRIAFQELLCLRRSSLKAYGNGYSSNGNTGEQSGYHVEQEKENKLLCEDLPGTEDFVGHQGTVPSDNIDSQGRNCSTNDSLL
Sequence of D(2) dopamine receptor (Homo sapiens) (P14416 whole entry, looked up): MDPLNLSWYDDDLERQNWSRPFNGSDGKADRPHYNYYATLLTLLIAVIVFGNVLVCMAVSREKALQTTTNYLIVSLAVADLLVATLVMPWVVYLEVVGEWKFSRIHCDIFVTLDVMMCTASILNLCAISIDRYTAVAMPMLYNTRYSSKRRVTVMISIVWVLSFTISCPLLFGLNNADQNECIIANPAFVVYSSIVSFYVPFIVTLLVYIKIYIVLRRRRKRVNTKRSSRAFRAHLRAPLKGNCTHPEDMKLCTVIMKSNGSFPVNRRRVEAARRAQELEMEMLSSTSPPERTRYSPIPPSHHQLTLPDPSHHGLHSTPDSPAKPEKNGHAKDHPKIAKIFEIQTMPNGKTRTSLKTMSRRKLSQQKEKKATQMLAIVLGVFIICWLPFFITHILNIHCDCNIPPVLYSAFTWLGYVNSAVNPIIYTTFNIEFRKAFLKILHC
Sequence of Gonadotropin-releasing hormone receptor (Homo sapiens) (P30968 whole entry, looked up): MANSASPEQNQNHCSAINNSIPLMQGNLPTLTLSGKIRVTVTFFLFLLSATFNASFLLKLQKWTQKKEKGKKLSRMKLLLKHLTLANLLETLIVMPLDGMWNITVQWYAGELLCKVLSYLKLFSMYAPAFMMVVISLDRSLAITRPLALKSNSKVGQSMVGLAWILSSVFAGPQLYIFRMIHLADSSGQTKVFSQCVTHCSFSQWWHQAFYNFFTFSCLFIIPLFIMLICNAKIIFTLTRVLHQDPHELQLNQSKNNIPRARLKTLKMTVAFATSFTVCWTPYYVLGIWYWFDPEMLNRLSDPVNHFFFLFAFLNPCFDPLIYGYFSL

OCCN(CCO)c1ccccc1
inactive: Potency [1] | Potency [2] | Potency [3] | outcome [4] | Potency [5] | Potency [6] | Potency [7] | Potency [8] | Potency [9] | Potency [10] | Potency [11] | Potency [12] | Potency [13] | Potency [14] | Potency [15] | Potency [16]

OCCCc1cccnc1
inactive: Potency [1] | Potency [2] | Potency [3] | outcome [4] | Potency [5] | Potency [6] | Potency [7] | Potency [17] | Potency [9] | Potency [11] | Potency [12] | Potency [18] | Potency [13] | Potency [14] | Potency [19] | Potency [16]

CN1CCN(c2c(F)cc3c(=O)c(C(=O)O)cn4c3c2SCC4)CC1
inactive: Potency [1] | Potency [2] | Potency [3] | outcome [4] | Potency [5] | Potency [7] | Potency [17] | Potency [10] | Potency [11] | Potency [12] | Potency [18] | Potency [19] | Potency [20]

Oc1cccc2[nH]ccc12
inactive: Potency [1] | Potency [2] | Potency [3] | outcome [4] | Potency [5] | Potency [6] | Potency [17] | Potency [8] | Potency [9] | Potency [10] | Potency [11] | Potency [12] | Potency [18] | Potency [13] | Potency [14] | Potency [20] | Potency [15] | Potency [16]

COc1ncnc(NS(=O)(=O)c2ccc(N)cc2)c1OC
inactive: Potency [1] | Potency [2] | Potency [3] | outcome [4] | Potency [5] | Potency [6] | Potency [17] | Potency [8] | Potency [9] | Potency [13] | Potency [14] | Potency [20] | Potency [15] | Potency [16]

C[C@@H]1C[C@H]2[C@@H]3CCC4=CC(=O)C=C[C@]4(C)[C@@]3(F)[C@@H](O)C[C@]2(C)[C@@]1(O)C(=O)CO
inactive: Potency [1] | Potency [2] | Potency [3] | outcome [4] | Potency [5] | Potency [6] | Potency [7] | Potency [9] | Potency [13] | Potency [14] | Potency [19] | Potency [15] | Potency [16]

O=C(O)c1cc(Cl)cc(Cl)c1O
inactive: Potency [1] | Potency [2] | Potency [3] | outcome [4] | Potency [5] | Potency [6] | Potency [7] | Potency [8] | Potency [9] | Potency [10] | Potency [11] | Potency [12] | Potency [18] | Potency [14] | Potency [19] | Potency [15] | Potency [16]

CC1=NS(=O)(=O)c2cc(Cl)ccc2N1
inactive: Potency [1] | Potency [2] | Potency [3] | outcome [4] | Potency [5] | Potency [7] | Potency [17] | Potency [9] | Potency [13] | Potency [14] | Potency [19] | Potency [15] | Potency [16]

Cc1ccc(N(CC2=NCCN2)c2cccc(O)c2)cc1
inactive: Potency [1] | Potency [2] | Potency [3] | outcome [4] | Potency [5] | Potency [7] | Potency [17] | Potency [8] | Potency [9] | Potency [13] | Potency [14] | Potency [19] | Potency [20] | Potency [15]

NCC[C@H](O)C(=O)N[C@@H]1C[C@H](N)[C@@H](O[C@H]2O[C@H](CN)[C@@H](O)[C@H](O)[C@H]2O)[C@H](O)[C@H]1O[C@H]1O[C@H](CO)[C@@H](O)[C@H](N)[C@H]1O
inactive: activity change, negative = cytotoxicity [1] -17.6% [at 0.349 µM] | activity, positive = activation [2] 1.57% [at 0.349 µM] | activity change [3] -0.191% [at 0.217 µM, active compounds read high] | activation [4] 0.177% [at 0.29 µM] | activation [5] 0.0378% [at 0.249 µM] | activation [6] -0.443% [at 0.249 µM] | activity change, negative = cytotoxicity [7] 4.34% [at 0.249 µM] | activity change, negative = cytotoxicity [17] 1.45% [at 0.249 µM] | activity change, negative = cytotoxicity [8] -9.5% [at 0.249 µM] | activation [13] -1.43% [at 0.349 µM] | activity change, negative = inhibition [19] 4.47% [at 0.349 µM] | activation [20] 21.1% [at 0.349 µM] | activity change, negative = inhibition [16] -0.368% [at 0.348 µM]

CN1C[C@H](C(=O)N[C@]2(C)O[C@@]3(O)[C@@H]4CCCN4C(=O)[C@H](Cc4ccccc4)N3C2=O)C[C@@H]2c3cccc4[nH]cc(c34)C[C@H]21
active: Potency [15] 0.022 µM
inactive: Potency [1] | Potency [2] | Potency [3] | outcome [4] | Potency [5] | Potency [6] | Potency [17] | Potency [8] | Potency [9]

C#CCOC(=O)[C@@H](C)Oc1ccc(Oc2ncc(Cl)cc2F)cc1
inactive: Potency [1] | Potency [2] | Potency [3] | outcome [4] | Potency [5] | Potency [6] | Potency [7] | Potency [9] | Potency [10] | Potency [11] | Potency [12] | Potency [18] | Potency [14] | Potency [19] | Potency [15] | Potency [16]
